Compounds without any hit were thinned out: in the full panel of roughly 83,000, 20% have a hit.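 Step 1: grow cells in 96-well plates. Step 2: add test compound at a single concentration. Step 3: incubate 48 h. Step 4: record percent growth.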 Active and inactive are the calls of the source. How the source made its calls: active means growth percent below 10; inactive means the rest.
Key:
Experiment in all cases: NCI-60 one-dose screen, 48 h (100 = growth as untreated, 0 = no growth, -100 = all killed)
Details in all cases: 10 µM
RPMI-8226 leukemia = tested on: RPMI-8226 leukemia
OVCAR-8 ovarian = tested on: OVCAR-8 ovarian
OVCAR-4 ovarian = tested on: OVCAR-4 ovarian
SK-OV-3 ovarian = tested on: SK-OV-3 ovarian
OVCAR-3 ovarian = tested on: OVCAR-3 ovarian
HS 578T breast = tested on: HS 578T breast
NCI/ADR-RES ovarian = tested on: NCI/ADR-RES ovarian
T-47D breast = tested on: T-47D breast
BT-549 breast = tested on: BT-549 breast
MDA-MB-435 melanoma = tested on: MDA-MB-435 melanoma
MCF7 breast = tested on: MCF7 breast
HCT-116 colon = tested on: HCT-116 colon
HCC-2998 colon = tested on: HCC-2998 colon
KM12 colon = tested on: KM12 colon
MDA-MB-468 breast = tested on: MDA-MB-468 breast
IGROV1 ovarian = tested on: IGROV1 ovarian
SW-620 colon = tested on: SW-620 colon
OVCAR-5 ovarian = tested on: OVCAR-5 ovarian

Measured: growth

O=C(c1ccc(O)cc1)C1[C@H](c2ccccc2Br)[C@@H](c2ccccc2)NC12C(=O)Nc1ccc(Br)cc12 (stereo partly drawn)
active: OVCAR-3 ovarian 7.23% | MCF7 breast 7.04% | HCC-2998 colon -13.8% | MDA-MB-468 breast -25.6%
inactive: RPMI-8226 leukemia 24.6% | OVCAR-8 ovarian 48.6% | OVCAR-4 ovarian 51.4% | SK-OV-3 ovarian 65.2% | HS 578T breast 58.5% | NCI/ADR-RES ovarian 64.9% | T-47D breast 61.7% | BT-549 breast 55.6% | MDA-MB-435 melanoma 33.8% | HCT-116 colon 61.6% | KM12 colon 18.4%

Cc1ccc(C(C)C)cc1NC(=O)c1ccccc1N(C)C
inactive: RPMI-8226 leukemia 72.6% | OVCAR-8 ovarian 101% | OVCAR-4 ovarian 90% | SK-OV-3 ovarian 93.7% | IGROV1 ovarian 88.6% | OVCAR-3 ovarian 103% | HS 578T breast 110% | NCI/ADR-RES ovarian 74.6% | T-47D breast 57.1% | BT-549 breast 102% | MDA-MB-435 melanoma 95% | SW-620 colon 106% | MCF7 breast 82.8% | HCT-116 colon 68.3% | HCC-2998 colon 96.7% | KM12 colon 86.7% | MDA-MB-468 breast 71.9%

O=C(N/N=C/c1ccc(-c2cccc([N+](=O)[O-])c2)o1)c1[nH]c2ccc(Br)cc2c1-c1ccccc1
active: OVCAR-8 ovarian -19.9% | OVCAR-3 ovarian 1.91% | HS 578T breast -2.96% | NCI/ADR-RES ovarian -50.9% | MCF7 breast 1.16% | HCT-116 colon -53.2% | KM12 colon 7.57% | MDA-MB-468 breast -3.87%
inactive: RPMI-8226 leukemia 12% | OVCAR-5 ovarian 23.3% | OVCAR-4 ovarian 45.5% | IGROV1 ovarian 33.7% | T-47D breast 75.9% | BT-549 breast 30.5% | MDA-MB-435 melanoma 16.6% | SW-620 colon 15.5% | HCC-2998 colon 15%

COc1ccccc1[C@H]1C(C(=O)c2ccc(O)cc2)C2(N[C@@H]1c1ccccc1)C(=O)Nc1ccc(Br)cc12 (stereo partly drawn)
inactive: RPMI-8226 leukemia 30.3% | OVCAR-8 ovarian 37.5% | OVCAR-4 ovarian 41.1% | SK-OV-3 ovarian 61.4% | IGROV1 ovarian 19.2% | HS 578T breast 36.3% | NCI/ADR-RES ovarian 57.7% | T-47D breast 45.8% | BT-549 breast 54% | MDA-MB-435 melanoma 14.2% | SW-620 colon 13.6% | HCT-116 colon 39.6% | KM12 colon 14.3%
active: OVCAR-3 ovarian -29.1% | MCF7 breast 3.19% | HCC-2998 colon -38.6% | MDA-MB-468 breast -42.9%

O=c1oc2ccc(-c3ccc(F)cc3F)cc2c(=O)n1-c1ccc(F)c(Cl)c1
active: RPMI-8226 leukemia -31% | OVCAR-8 ovarian 3.87% | SK-OV-3 ovarian -9.67% | OVCAR-3 ovarian 3.83% | HS 578T breast -0.875% | NCI/ADR-RES ovarian -15.2% | T-47D breast -11.8% | BT-549 breast -51.9% | MDA-MB-435 melanoma -17.7% | SW-620 colon 3.17% | MCF7 breast -17.2% | HCT-116 colon 4.77% | HCC-2998 colon 2.58% | KM12 colon -22.7% | MDA-MB-468 breast -47%
inactive: OVCAR-4 ovarian 10.5%

O=C(c1ccc(Cl)cc1)C1[C@H](c2ccccc2Br)[C@@H](c2ccccc2)NC12C(=O)Nc1ccc(Cl)cc12 (stereo partly drawn)
inactive: RPMI-8226 leukemia 10.8% | OVCAR-8 ovarian 24.2% | OVCAR-5 ovarian 20.8% | OVCAR-4 ovarian 27% | IGROV1 ovarian 17.7% | HS 578T breast 27.6% | T-47D breast 22% | BT-549 breast 75.9%
active: OVCAR-3 ovarian 4.76% | NCI/ADR-RES ovarian -60.1% | MDA-MB-435 melanoma -35.1% | MCF7 breast 0.103% | HCT-116 colon 7.63% | HCC-2998 colon -0.337% | KM12 colon 8.12% | MDA-MB-468 breast -40.2%

COc1cc(/C=C/C(=O)c2ccc(NC(=O)CN3C(=O)NC(C)(c4ccccc4)C3=O)cc2)cc(OC)c1OC (stereo not drawn)
inactive: OVCAR-8 ovarian 10.4% | OVCAR-5 ovarian 34.6% | OVCAR-4 ovarian 32.9% | SK-OV-3 ovarian 112% | IGROV1 ovarian 26.7% | HS 578T breast 39.3% | NCI/ADR-RES ovarian 102% | T-47D breast 33.9% | BT-549 breast 10.9% | HCC-2998 colon 10%
active: OVCAR-3 ovarian -6.99% | MDA-MB-435 melanoma 7.31% | SW-620 colon 8.07% | MCF7 breast 2.86% | HCT-116 colon -69.7% | KM12 colon -6.47% | MDA-MB-468 breast -23.1%

Cc1ccc(C(=O)Nc2ccc(-n3c(C)nc4c(cnn4-c4ccccc4)c3=O)cc2)cc1
inactive: RPMI-8226 leukemia 58.4% | OVCAR-8 ovarian 76.8% | OVCAR-4 ovarian 49.8% | SK-OV-3 ovarian 97.4% | IGROV1 ovarian 71.6% | OVCAR-3 ovarian 97% | HS 578T breast 84.8% | NCI/ADR-RES ovarian 52.7% | T-47D breast 34.6% | BT-549 breast 59.2% | MDA-MB-435 melanoma 70.5% | SW-620 colon 86.2% | MCF7 breast 47.8% | HCT-116 colon 51.5% | HCC-2998 colon 88.4% | KM12 colon 77.5% | MDA-MB-468 breast 21.1%

CO[C@@H]1CSSC1Cn1nc(-c2ccc(Oc3ccccc3)cc2)c2c(N)ncnc21 (stereo partly drawn)
active: T-47D breast 7.37% | MDA-MB-435 melanoma -72.1% | HCT-116 colon 9.66% | MDA-MB-468 breast -12.9%
inactive: RPMI-8226 leukemia 34.6% | OVCAR-8 ovarian 75.5% | OVCAR-5 ovarian 62.5% | OVCAR-4 ovarian 53.3% | IGROV1 ovarian 53.1% | OVCAR-3 ovarian 56% | HS 578T breast 61.6% | NCI/ADR-RES ovarian 57.5% | BT-549 breast 35.5% | MCF7 breast 16.5% | HCC-2998 colon 47.5% | KM12 colon 38%

Reference: PubChem BioAssay (NCI)
